ELG1 DNA repair = ELG1-dependent DNA repair inhibition; HEK293T ELG1-luciferase reporter, luminescence, 16 h; DNA damage induced by 5-fluorouridine; Potency, µM (doses to about 46.1 µM), without a hit: at the highest dose activity change, negative = inhibition, usual class: inhibitors; actives 2.3% (n = 330,000); AID 504467; note: % is set by controls: 0 for no effect and ±100 for the full control effect; nearly all actives have a fitted effect of over 55% in size
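Quantitative HTS, concentration-response format. 2,000 cells/well co-treated with 5-fluorouridine and compound, 16 hr in 5% CO2 at 37 °C; ONE-Glo luminescence read after 30 min.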
FLuc modulator = inhibits or activates purified firefly luciferase, miR-21 counter-screen. P08659. purified FLuc, Km substrates, luminescence inhibition. Potency, µM (highest dose often 57.5 µM), without a hit: at the top dose activity change, negative = inhibition, usual class: inhibitors. actives 6.9% (n = 360,000);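 note: plate controls were vehicle for no effect and reference inhibitor for full effect; nearly all actives have a fitted effect of over 55% in size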
Target sequence (P08659 whole entry, looked up): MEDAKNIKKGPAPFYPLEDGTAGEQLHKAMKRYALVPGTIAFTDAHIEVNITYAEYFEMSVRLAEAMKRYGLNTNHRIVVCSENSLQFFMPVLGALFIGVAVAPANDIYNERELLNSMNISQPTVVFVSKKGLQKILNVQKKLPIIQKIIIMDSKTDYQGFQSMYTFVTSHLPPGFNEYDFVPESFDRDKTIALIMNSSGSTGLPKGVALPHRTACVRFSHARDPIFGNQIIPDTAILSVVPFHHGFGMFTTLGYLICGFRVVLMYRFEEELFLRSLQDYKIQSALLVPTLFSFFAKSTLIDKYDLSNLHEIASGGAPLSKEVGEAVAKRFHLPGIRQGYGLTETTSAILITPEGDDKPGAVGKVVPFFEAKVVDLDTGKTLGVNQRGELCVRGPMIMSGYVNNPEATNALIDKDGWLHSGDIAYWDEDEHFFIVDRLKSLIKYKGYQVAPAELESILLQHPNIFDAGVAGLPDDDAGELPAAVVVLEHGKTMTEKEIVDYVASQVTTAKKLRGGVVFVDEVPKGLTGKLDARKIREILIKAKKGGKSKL
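Purified P. pyralis luciferase (10nM final) with 10uM D-luciferin and 10uM ATP (Km levels) in 50mM Tris acetate pH 7.5, 10mM Mg acetate, 0.01% Tween-20, 0.05% BSA; qHTS 6-point titration, ~60 µM downward; luminescence read.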
ELG1 genotoxic = inducers of genotoxicity in HEK293T ELG1-luciferase cells; actives 1.3% (n = 330,000); Potency, µM (titrated, usually from 46 µM), for inactives: at the highest dose activity change, positive = activation, most hits filed as activators; HEK293T ELG1-luciferase reporter, luminescence, 16 h; note: % of control where 0% means no effect; nearly all actives have a fitted effect of over 60% in size
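16 hr compound incubation (37 °C, 5% CO2) of HEK293T cells carrying luciferase-tagged ELG1; luciferase then measured by ONE-Glo luminescence after 30 min at RT.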
SMN2 splice enh = SMN2 splice variant enhancement; HEK293 SMN2-luciferase splicing reporter, luminescence, 30-36 h; Potency, µM (doses to about 46.1 µM), inactives show at the top dose activity change, positive = activation, most hits filed as activators; actives 2.8% (n = 210,000); note: % of control where 0% means no effect; nearly all actives have a fitted effect of over 55% in size
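HEK293 cells carry an SMN2 minigene-luciferase reporter in which exon 7 inclusion puts luciferase in frame. Cells were seeded at 2000 cells/well, attached for 10-12 hours, then exposed to compounds for 30-36 hours at 37C before ONE-Glo luminescence.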
Rab9 promoter act = activates the Rab9 promoter | Potency, µM (top dose mostly 9.22 µM), inactives show top-dose activation, negative = inhibition, most hits filed as activators | actives 2.8% (n = 320,000) | Huh7 Rab9 promoter-luciferase reporter, luminescence, 24 h; note: % of control where 0% means no effect; nearly all actives have a fitted effect of over 60% in size
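Using Huh7 cells stably transfected with Rab9 promoter–luciferase, compounds were incubated 24 h at 37 °C, 5% CO2; luciferase luminescence was read 10 min after reagent addition.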
NPC1 prom act = NPC1 promoter activation | Potency, µM (series often up to 9.22 µM), for the others: at the top dose activation, actives largely listed as activators | actives 2.4% (n = 320,000) | AID 485313 | Huh7 NPC1 promoter luciferase reporter, 24 h; note: % of control where 0% means no effect; nearly all actives have a fitted effect of over 60% in size
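Readout is luciferase luminescence, reflecting NPC1 promoter activation in stably transfected Huh7 cells after 24 h compound exposure at 37 °C in reduced-serum medium with 10% FBS.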
* marks the source's active call; other numbers are inactive results. Only some compounds are listed: those with a hit (about 9.4% of all), similar ones and a draw of the others. Calls come from the whole dose curve; as a rule, active = well fitted curve in the direction sought with a large enough effect; inconclusive = small, poorly fitted or top-dose-only effect, or another doubt; inactive = no such curve, though single readings can be large; an effect the other way counts as inactive or inconclusive. Potency is the fitted concentration of half-maximal effect.

For CCCCN(C)CCNC(=O)c1ccc(Cn2c(=O)[nH]c3cc(OC)c(OC)cc3c2=O)cc1 the results were FLuc modulator -2% and SMN2 splice enh 10%.
`O=C(N/N=C/c1cn(Cc2ccccc2)c2ccccc12)c1ccncc1` gave ELG1 DNA repair 18µM*, FLuc modulator inconclusive, ELG1 genotoxic -5%, SMN2 splice enh -71%, Rab9 promoter act -9% and NPC1 prom act -8%.
O=C(CCc1nc2ccccc2[nH]1)Nc1ccc2c(c1)OCO2 was read as ELG1 DNA repair 8%, FLuc modulator inconclusive, ELG1 genotoxic 6%, SMN2 splice enh -6%, Rab9 promoter act -1% and NPC1 prom act 4%.
Cc1ccsc1C(=O)NC(C)c1ccc2c(c1)OCO2 (centres undefined) was read as ELG1 DNA repair -11%, FLuc modulator 3%, ELG1 genotoxic 0%, SMN2 splice enh -9%, Rab9 promoter act 1% and NPC1 prom act -2%.
`CCOC(=O)c1cc(C)n(CC2CCC(C(=O)Nc3ccc(Cl)cc3)CC2)c1C` (centres undefined) gave FLuc modulator 3%.
Screening O=C(COc1ccccc1-c1nnc(-c2ccccc2)o1)Nc1ccc(Br)cc1F returned FLuc modulator 4.8µM*.
Screening CCCc1ccc(OC(=O)c2cccs2)cc1 returned ELG1 DNA repair -1%, FLuc modulator 6µM*, ELG1 genotoxic 12%, SMN2 splice enh -5%, Rab9 promoter act -2% and NPC1 prom act 2%.
Screening Cc1ccc(NCC(=O)c2ccccc2)cc1Cl returned ELG1 DNA repair inconclusive, FLuc modulator inconclusive, ELG1 genotoxic 16%, SMN2 splice enh 18µM*, Rab9 promoter act -3% and NPC1 prom act -3%.
`O=C(Nc1cnn(Cc2ccc(Cl)cc2Cl)c1)c1cc(-c2cccs2)on1` gave ELG1 DNA repair -14%, FLuc modulator 0%, ELG1 genotoxic -4%, SMN2 splice enh -27%, Rab9 promoter act 3% and NPC1 prom act 0%.
`CCOc1ccc(C(=O)NCc2ccco2)cc1` gave ELG1 DNA repair inconclusive, FLuc modulator inconclusive, ELG1 genotoxic inconclusive, SMN2 splice enh 9%, Rab9 promoter act 22% and NPC1 prom act 22%.
Screening C=CCn1c(C)cc(-c2csc(N)n2)c1C returned ELG1 DNA repair 13%, FLuc modulator inconclusive, ELG1 genotoxic 2%, SMN2 splice enh inconclusive, Rab9 promoter act 28% and NPC1 prom act 18%.
`Cc1cccn2cc(-c3ccc(Cl)cc3)nc12` gave ELG1 DNA repair inconclusive, FLuc modulator 0.38µM*, ELG1 genotoxic 2.1µM*, Rab9 promoter act 1.3µM* and NPC1 prom act inconclusive.
`COc1ccc2oc(=N)c(C(=O)Nc3cccc(C)c3C)cc2c1` gave ELG1 DNA repair inconclusive, FLuc modulator 0.76µM*, ELG1 genotoxic inconclusive, Rab9 promoter act 4.5µM* and NPC1 prom act 2.2µM*.
For O=C(NNC(=O)c1cc(-c2ccccc2)nc2ccccc12)c1csc(N2CCOCC2)n1 the results were ELG1 DNA repair inconclusive, FLuc modulator inconclusive, ELG1 genotoxic -16%, Rab9 promoter act 5% and NPC1 prom act -4%.
`O=c1[nH]c(C2CCN(S(=O)(=O)c3ccc(F)cc3)CC2)nc2c1nnn2Cc1ccc2c(c1)OCCO2` gave ELG1 DNA repair 26µM*, FLuc modulator -2%, ELG1 genotoxic -5%, Rab9 promoter act -1% and NPC1 prom act -1%.
For O=C(CSc1nnc(SCc2ccccc2)s1)N/N=C/c1ccc(C(=O)O)cc1 the results were ELG1 DNA repair 7%, FLuc modulator 2.4µM*, ELG1 genotoxic -4%, Rab9 promoter act -1% and NPC1 prom act -4%.
For Cc1ccc(C(=O)/C=C/c2ccc(-c3ccccc3[N+](=O)[O-])o2)cc1 the results were ELG1 DNA repair 2%, FLuc modulator 19µM*, ELG1 genotoxic 11%, SMN2 splice enh -1%, Rab9 promoter act 17% and NPC1 prom act inconclusive.
`COc1ccc(C2C3=C(N=C4SCC(=O)N42)c2ccccc2CC3)cc1` (centres undefined) gave ELG1 DNA repair 0%, FLuc modulator 11µM*, ELG1 genotoxic inconclusive, SMN2 splice enh -5%, Rab9 promoter act 23% and NPC1 prom act 29%.
Screening O=C(NC(=S)NCC1CCCO1)c1ccc(Cl)cc1Cl (centres undefined) returned ELG1 DNA repair inconclusive, FLuc modulator -4%, ELG1 genotoxic 7%, SMN2 splice enh 17%, Rab9 promoter act 1% and NPC1 prom act 3%.
Screening CN(C)/C=C/c1onc(-c2ccccc2Cl)c1C#N returned ELG1 DNA repair inconclusive, FLuc modulator 24µM*, ELG1 genotoxic inconclusive, SMN2 splice enh 24%, Rab9 promoter act inconclusive and NPC1 prom act inconclusive.
Screening O=C(NCCCN1CCN(c2ccc(F)cc2)CC1)c1cnn(-c2ccc(F)cc2)c1-n1cccc1 returned FLuc modulator -8%.
Fc1c(F)c(F)c(N=Cc2ccc3ncccc3c2)c(F)c1F was read as ELG1 DNA repair 18%, FLuc modulator 6.7µM*, ELG1 genotoxic 8%, SMN2 splice enh -28%, Rab9 promoter act -2% and NPC1 prom act -4%.
For O=C(Nc1ccc(F)cc1)Nc1ccccc1C(=O)NCCN1CCNC1=O the results were ELG1 DNA repair 9%, FLuc modulator 17µM*, ELG1 genotoxic 0%, Rab9 promoter act 1% and NPC1 prom act -6%.
`COc1ccc(/C=C/C(=O)c2ccc3c4c(cccc24)CC3)cc1OC` gave ELG1 DNA repair inconclusive, FLuc modulator -24%, ELG1 genotoxic -4%, Rab9 promoter act -23% and NPC1 prom act -12%.
COc1ccc(CN(C(=O)c2ccccc2F)C2CCS(=O)(=O)C2)cc1 (centres undefined) was read as FLuc modulator -4% and SMN2 splice enh -5%.
For CCCCNc1nc(C)nc2c1nc(-c1ccccc1)n2CCN1CCCC1 the results were SMN2 splice enh -7%.

Bioassay records deposited in PubChem BioAssay by National Center for Advancing Translational Sciences (NCATS).
